The list is not random: actives were taken first. Their share in the collection is about 2.3%.
Shn3 inh set2 – reduces Shn3 3'UTR luciferase signal in osteoblasts; 360,000 compounds, 0.52% hits; inhibition, % at 12.5 µM; Clone20 osteoblast Shn3 3'UTR firefly luciferase, 24 h; AID 588674;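 active means mean inhibition of at least 75% with every replicate also reaching 75%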;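 further: 0% = median of neutral control wells and 100% = pilot-screen positive control compound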
MITF TRPM1 inh – inhibitors of MITF-driven TRPM1 promoter in melanoma cells; SK-MEL-5 TRPM1 promoter luciferase, 24 h; inhibition, % at 12.5 µM; 330,000 compounds, 0.83% hits; AID 488899;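 active means mean inhibition across replicates of 60% or more, whatever share of single replicates reaches that level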
EBV LMP1 NFkB – inhibitors of Epstein-Barr LMP1-induced NF-kappaB reporter; inhibition, % at 12.5 µM; LMP1-induced NF-kappaB luciferase reporter cells, luminescence; 350,000 compounds, 0.69% hits; in the data active means inhibition above about 41%;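 further: 0% = neutral control wells and 100% = reference inhibitor control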
Gli-Sufu antag – blocks Gli-Sufu signaling in a luciferase reporter. Sufu-KO-LIGHT fibroblasts, Gli luciferase reporter luminescence. inhibition, % at 5 µM. 340,000 compounds, 0.74% hits. AID 588413;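 active means inhibition above about 55%, limit read from the data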;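 further: 0% = DMSO-treated cells and 100% = wells with medium but no cells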
697 NFkB inh – lowers PMA/ionomycin-induced NF-kB signal in 697 B cells; 697 B-cell NF-kB luciferase reporter, 16 h; inhibition, % at 4 µM; 330,000 compounds, 0.33% hits; AID 435022; in the data active means inhibition above about 35%
Jurkat NFkB inh – inhibitors of the PMA/ionomycin-induced NF-kB reporter in Jurkat cells. PMA/ionomycin-induced NF-kB luciferase reporter, luminescence. AID 435003. inhibition, % at 4 µM. 330,000 compounds, 0.53% hits; in the data active means inhibition above about 50%
Active calls of the source: *; . = not tested or not shown.

SMILES	Shn3 inh set2	MITF TRPM1 inh	EBV LMP1 NFkB	Gli-Sufu antag	697 NFkB inh	Jurkat NFkB inh
CSC(SC)=C(C#N)C(=O)c1ccccc1	77	65*	-7	6	-53	6
CC(Oc1ccccc1)C(=O)NC1C(=O)N2C1SC(C)(C)C2C(=O)O (configuration not stated)	20	10	9	-5	3	-5
Cc1cc(C)c2cc(C#N)c(N3CCCN(C(=S)NCCCN(C)C)CC3)nc2c1	12	88*	-21	14	-5	-2
CC(C)(C)c1ccc(/C=N/Nc2cccc(C(=O)O)c2)cc1	22	61*	72*	-270	-97	-55
COCCN(C(=O)COC(=O)/C=C/c1ccc(Cl)c(Cl)c1)c1c(N)n(Cc2ccccc2)c(=O)[nH]c1=O	12	12	11	5	.	.
CCN(CC)S(=O)(=O)c1ccc(NC(=S)Nc2ccc(F)cc2)cc1	12	9	-4	4	-5	8
CC(NCC(O)COCc1cccs1)C1CC2CCC1C2 (configuration not stated)	5	-6	-9	4	-5	-14
CN(C)/C=C(/C(=O)c1ccccc1)n1cncn1	-12	8	4	-6	25	2
COc1ccc(N(Cc2cc(=O)[nH]c3ccccc23)C(=O)CCl)cc1	8	85*	2	-7	2	16
O=c1c2ccccc2c(C=Nc2ccccc2O)c(O)n1-c1nccs1	87*	1	-1	2	4	-3
COC(=O)C(c1ccccc1)C(CC(=O)c1ccccc1)c1ccccc1 (configuration not stated)	-20	.	-4	.	.	.
COCCN1Cc2cccc(C(=O)Nc3ccc4c(c3)OCCO4)c2C1=O	87*	-2	14	7	-13	-23
NC(=O)c1c(NC(=O)c2ccccc2C(=O)O)sc2c1CCCC2	-2	6	3	4	0	18
C(=Cc1nc2ccccc2o1)c1ccc2c(c1)OCO2	19	.	45*	.	.	.
CN1CCN(CC(=O)c2cc(C(C)(C)C)c(O)c(C(C)(C)C)c2)CC1	-4	-11	86*	26	6	8
CN(Cc1ccccc1)C(=O)c1cccc(NC(=O)Cc2cccc(NC(=O)C3CCN(C(=O)C4CC4)CC3)c2)c1	1	-2	-2	-8	.	.
CSc1ncccc1C(=O)Nc1nc(C(C)(C)C)cs1	-4	-8	7	-22	-22	-11
N#Cc1c(N)n(C2OC(CO)C(O)C2O)c2ncnc(N)c12 (configuration not stated)	65	71*	66*	-113	.	.
Clc1ccc(N2CCN(c3cnc4ccccc4n3)CC2)cc1	-5	-35	-8	-10	-29	-21
COc1cccc(C(=O)C(C#N)=C(SC)SC)c1	29	82*	16	8	-18	11
Cc1cc(C)c(S(=O)(=O)N2CCN(C(=O)CCOc3ccccc3C)CC2)c(C)c1	9	.	64*	9	2	17
CSc1ccccc1NC(=O)COc1ccc(Cl)cc1Cl	-15	-17	-7	40	-17	-25
COc1cc2nc(Nc3ccc(C)c(Cl)c3)nc(N)c2cc1OC	24	70*	9	25	-13	38
Cc1cc(C)n(-c2cc(-n3nc(C)cc3C)ncn2)n1	96*	-6	-7	0	-4	-3
COc1ccc(NCC(O)COc2ccc(C(C)(C)C)cc2)cc1 (configuration not stated)	25	8	43*	2	6	5
COc1cccc(C(=O)N2CCN(c3nc4cc(C)cc(C)c4cc3C#N)CC2)c1	3	.	57*	.	.	.
COc1ccc2nc3cc(Cl)ccc3c(Nc3ccc(O)c(CN4CCN(C)CC4)c3)c2c1	-6	106*	4	16	.	.
Cc1cc2c(cc1S(=O)(=O)N1CCCCC1)OCC(=O)N2	1	.	-8	2	-2	-4
C=CC(=O)N1C/C(=C/c2ccc(Cl)cc2)C(=O)/C(=C\c2ccc(Cl)cc2)C1	97*	98*	86*	-5	.	.
CC1=C(C)/C(=N\OS(=O)(=O)c2ccc(C)cc2)C=CC1=O	95*	48	-6	-1	.	.

Screening data (PubChem BioAssay)
